# Bioassay records deposited in PubChem by National Center for Advancing Translational Sciences (NCATS).
# Luc counter = counter-screen: inhibitors of Kinase-Glo firefly luciferase. Potency, µM (top dose mostly 38.3 µM), inactives show top-dose activity change, negative = inhibition, actives largely listed as inhibitors. AID 1379. Q27757. 200,000 compounds, 0.28% hits. Kinase-Glo luciferase, ATP luminescence, 8 min; further: nearly all actives have a fitted effect of over 60% in size
#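 Compound is pinned into ATP-containing buffer (10 uM ATP, imidazole pH 7.2, 7 mM MgCl2). Kinase-Glo luciferase reagent is then added. Light output is recorded following an 8-min room-temperature incubation.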
# RORgamma inh = ROR gamma (mouse) transcription inhibition. Potency, µM (highest dose often 53.6 µM), without a hit: at the top dose activity change, negative = inhibition, actives largely listed as inhibitors. 310,000 compounds, 5.4% hits. Drosophila S2 Gal4-RORgamma UAS-luciferase reporter, 20 h; further: nearly all actives have a fitted effect of over 60% in size
# Target sequence (P51450 whole entry, looked up, the tested form may be a part): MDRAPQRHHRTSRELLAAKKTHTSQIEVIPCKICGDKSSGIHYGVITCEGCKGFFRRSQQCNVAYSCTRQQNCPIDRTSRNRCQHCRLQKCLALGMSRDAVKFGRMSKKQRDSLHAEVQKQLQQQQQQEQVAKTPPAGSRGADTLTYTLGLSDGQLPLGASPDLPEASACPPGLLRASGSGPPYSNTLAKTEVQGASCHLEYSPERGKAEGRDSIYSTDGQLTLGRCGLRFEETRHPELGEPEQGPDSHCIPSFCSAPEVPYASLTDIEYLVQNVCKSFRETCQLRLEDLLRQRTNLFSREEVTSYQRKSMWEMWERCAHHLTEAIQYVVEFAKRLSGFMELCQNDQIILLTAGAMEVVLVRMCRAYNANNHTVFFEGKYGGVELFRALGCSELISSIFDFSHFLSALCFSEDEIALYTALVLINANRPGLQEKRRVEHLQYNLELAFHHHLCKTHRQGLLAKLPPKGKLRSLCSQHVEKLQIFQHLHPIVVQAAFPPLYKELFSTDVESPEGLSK
#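 Using a luciferase readout, inhibitors were identified by reduced reporter activity in Drosophila cells coexpressing a copper-inducible Gal4–ROR gamma fusion and UAS-driven Photinus luciferase, incubated 20 hr after 700 uM copper sulfate.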
# Gal4-VP16 FLuc = inhibits Gal4-VP16 luciferase reporter, ROR gamma counter-screen. Drosophila S2 Gal4-VP16 UAS-luciferase, luminescence, 20 h. Potency, µM (titrated, usually from 53.6 µM), for the others: at the top dose activity, negative = inhibition, hits mostly inhibitors. 310,000 compounds, 3.5% hits;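 further: Gal4-VP16 expression switched on by copper sulfate through the metallothionein promoter; nearly all actives have a fitted effect of over 50% in size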
# Starred values were filed as active, the others as inactive; ? = inconclusive; . = no result shown; [ ] = another dose, or the depositor's remark. Only some compounds are listed: those with a hit (about 6.2% of all), similar ones and a draw of the others. The call rests on the fitted dose curve; in most records, active means well fitted curve in the direction sought with a large enough effect; inconclusive means small, poorly fitted or top-dose-only effect, or another doubt; inactive means no such curve, though single readings can be large; an effect the other way counts as inactive or inconclusive. On the % scale 0 is the no-effect control and ±100 the full control effect; potency means the concentration at half of the fitted maximal effect.
SMILES,Luc counter,RORgamma inh,Gal4-VP16 FLuc
CC(C)(C)CC(C)(C)NC(=S)Nc1ccc2nc(-c3ccccn3)c(-c3ccccn3)nc2c1,-3%,7.1µM*,?
O=C(c1ccc(-n2cccc2)cc1)N1CCCCC1,-3%,9%,6%
CC(C)NC(=S)NC(c1ccccc1)(c1ccccc1)c1ccccc1,.,?,3.2µM*
CN1CCN(C(=O)c2cc(S(=O)(=O)Nc3ccccc3F)c(Cl)cc2Cl)CC1,.,-8%,-5%
Cc1cccc(NC(=S)N(CCc2nc3cc(C)c(C)cc3[nH]2)Cc2cccnc2)c1,1%,?,-15%
COc1ccc(C(=O)NN/C(C)=C/C(=O)C(F)(F)C(F)(F)C(F)(F)F)cc1,-3%,5.6µM*,5.6µM*
Cc1ccccc1N=Nc1ccc(O)c2ncccc12,-1%,0.63µM*,0.89µM*
CCCC1Oc2ccccc2C(=O)N(CC(=O)c2ccc3c(c2)OCCO3)C1=O (stereo unspecified),.,42%,2%
Cc1ccc(SCc2cn3cccnc3n2)cc1,-9%,11%,-2%
Cc1ccc(N(C(=O)CNC(=O)c2ccco2)C(C(=O)NC2CCCCC2)c2cccnc2)cc1C (stereo unspecified),.,-4%,-2%
CCN(C(=N)N=C(N)N)c1ccccc1,-1%,25%,-1%
CCCCCC/C=C1\CC(C(=O)OCC)Oc2ccccc21 (stereo unspecified) (tested in a mixture with another compound),2%[39.9 µM],29%,-2%
CCn1c(N2CCN(Cc3ccc([N+](=O)[O-])cc3)CC2)nc2ccccc21,.,-17%,4%
Clc1ccc2c(N/N=C/c3ccc(Br)cc3)ccnc2c1,-3%,6.3µM*,7.1µM*
COc1ccc2c(c1)C(=NNC(=O)c1ccccn1)c1cc(OC)ccc1-2,-2%,2.8µM*,4µM*
Cc1cccc(/C=N/NC(=O)c2cc(Br)ccc2OCc2ccccc2)n1,.,?,-24%
O=C(CCCN1C(=O)/C(=C\c2cccs2)SC1=S)NNC(=O)c1cccnc1,-3%,5.6µM*,?
Cc1cc([N+](=O)[O-])cc2c1NC(=O)C2(O)N1CCOCC1 (stereo unspecified),-1%,11µM*,?
O=c1c2cc(Cl)ccc2[nH]c(=S)n1Cc1ccccn1,11%,2.2µM*,3.2µM*
Cc1ccc(Nc2nnc(SCC(=O)Nc3ccccc3[N+](=O)[O-])s2)cc1,-1%,?,-15%
CCc1ccc(NC(=O)CC2C(=O)NCCN2C(=O)c2ccccc2OC)cc1 (stereo unspecified),.,-30%,-2%
CCCCOc1cccc(C(=O)Nc2ccc(NC(=O)c3ccco3)cc2)c1,.,-19%,?
O=C(Nc1nnc(-c2ccc(F)cc2)o1)c1ccco1,.,?,5µM*
CCC(NC(=S)NCc1ccc(F)cc1)c1ccc(C(C)C)cc1 (stereo unspecified),.,2.8µM*,4µM*
CCOC(=O)c1c(C)[nH]c(C2=NNC(=Nc3ccccc3)SC2)c1C,.,?,11µM*
SMILES,Luc counter,RORgamma inh,Gal4-VP16 FLuc
S=c1[nH]nc(Cc2noc3ccccc23)n1-c1ccccc1,4%,10µM*,-6%
CC(=O)c1ccc(N=Nc2ccc(C)cc2)cc1,-9%,10µM*,?
CC1CC(C)CN(Cc2nc(N)nc(Nc3ccccc3)n2)C1 (stereo unspecified),-2%,-40%,3%
O=C(Nc1ccc(-c2cn3ccccc3n2)cc1)c1ccco1,10µM*,-36%,?
CC(C)(C)c1ccc(C(=O)CCCN2CCC(OC(c3ccccc3)c3ccccc3)CC2)cc1,.,0%[10 µM],11µM*
CC(C)(C)c1cc(-c2n[nH]c(=S)n2-c2ccc(Cl)cc2)n[nH]1,.,7.1µM*,-17%
N#CCCn1c(=O)c(-c2cccc(C#N)c2)nc2cnc(Oc3cccc(Cl)c3)nc21,.,37%,-17%
Cc1sc(N2C(=O)C3C(C2=O)[C@H]2C=C[C@@H]3C2)c(C#N)c1C (stereo partly specified),.,4%,-6%
Nc1ccc(N=Nc2ccccc2)c2cccnc12,.,-37%,8%
COc1ccc(CCNc2ncnc3sc(C)cc23)cc1OC,.,?,0.4µM*
CCn1cc(C(C)NC(=O)Nc2ccc3c(c2)OCO3)c(C)n1 (stereo unspecified),-2%,2%,8%
CC(C)c1ccccc1S(=O)(=O)c1cc(N)c2ncccc2c1[N+](=O)[O-],-1%,-35%,10%
Cc1ccc(-n2cc(CN3CCN(Cc4nccn4C)CC3)c(-c3cccc(C)c3)n2)cc1,-4%,10µM*,-4%
CCCCOc1ccc(S(=O)(=O)Nc2cccnc2)cc1,-8%,-31%,11µM*
Clc1ccc(C[n+]2cc(-c3ccccc3)n3c2CCCCC3)c(Cl)c1,-4%,?,13µM*
COC(=O)C1=C[C@@H](C(=O)OC)C2C3=C(C(=O)[C@@]2(C)NC(=O)c2ccccc2)[C@H](c2ccccc2)[C@@H]2C(=O)N(c4ccccc4)C(=O)[C@@H]2[C@@H]3C1 (stereo partly specified),.,-9%,0%
CN(Cc1ccco1)c1ccnc(-c2cccc(C#N)c2)n1,.,11%,?
CCN1C/C(=N\S(=O)(=O)/N=C2\CN(CC)C(=O)N2CC)N(CC)C1=O,.,10µM*,-7%
CCOC(=O)/C(=N\Nc1cccc(Cl)c1)Sc1nnc(-c2ccc(OC)cc2)n1C,1%,3.5µM*,11µM*
Cc1nc2c(cc1NC(=O)C(C)(C)C)nc(C)n2Cc1ccccc1,.,-24%[1.91 µM],6%
COCCCNC(=O)CN1C(=O)COc2ccc(S(=O)(=O)N3CC(C)CC(C)C3)cc21 (stereo unspecified),.,-25%,0%
O=C1CSC(=Nc2cccc([N+](=O)[O-])c2)N1,.,9%,7%
Cc1ccccc1Nc1nc(-c2sc(NC(=O)c3ccc([N+](=O)[O-])cc3)nc2C)cs1,-4%,-17%,-15%
COc1cc2c(cc1OC)-c1nnnn1C(C)(C)C2,-1%,-3%[0.365 µM],.
COc1ccc(C2C3C=CCC(C)C3C(=O)N2Cc2ccccc2)cc1Cl (stereo unspecified),.,6%,1%
SMILES,Luc counter,RORgamma inh,Gal4-VP16 FLuc
O=C(c1cccc(F)c1)N1CCN(c2cc(N3CCCCC3)c(F)cc2[N+](=O)[O-])CC1,4%,?,?
CCOC(=O)N/N=C/c1cc(C)n(-c2ccccc2)c1C,-3%,-2%,22%
O=C(NCC1CCCO1)C1CCN(C2CCN(C3CCCCCC3)CC2)CC1 (stereo unspecified),1%,4%,2%
Cc1cc(SCC(=O)Nc2ccc(O)cc2)n2nc(C)c(-c3ccccc3)c2n1,.,-14%,11%
CSCCC(NC(=O)COc1cccc2ccccc12)C(=O)O (stereo unspecified),.,-17%,-6%
Cc1ccc(C(=O)NNC(=O)c2ccc(C)cc2)cc1,-3%,17%,0%
O=C1c2ccccc2NC(c2ccco2)N1/N=C/c1ccco1 (stereo unspecified),-3%,-26%,-8%
CCOC(CNc1cc(C)nc2c(-c3ccccc3OC)c(C)nn12)OCC,.,-35%,4%
Cc1cc(-c2n[nH]c(=S)n2/N=C/c2ccc(Cl)c([N+](=O)[O-])c2)n[nH]1,0%,-13%,?
Cc1ccc(NCc2n[nH]c(=S)n2-c2ccccc2)c(C)c1,-3%,1.8µM*,?
CCOc1ccc(S(=O)(=O)NN2Cc3ccccc3C2=N)cc1,0%,17%,-6%
Cc1c(CN2CCC(C(=O)Nc3cccc(-c4cccc(Cl)c4)c3)CC2)cnn1C,.,-22%,3%
Cc1ccc(S(=O)(=O)N(C)CCCC(=O)Nc2ccc(C)cc2C)cc1,1%,5%,-1%
